# Values without a mark were called inactive. Results filed as inconclusive are left out. Where a call stands in place of a potency, no number is given. Activity calls are given as the source filed them. Unless noted, calls come from the whole dose curve; as a rule, active = well fitted curve in the direction sought with a large enough effect in the repeat runs; inconclusive = weak or mixed curves; inactive = no such curve, though single readings can be large; an effect the other way counts as inactive or inconclusive.
# Key:
# [1] = qHTS assay to identify small molecule agonists of the TGF-beta/Smad signaling pathway (AID 1346859; active = well fitted activation curve with a large enough effect in the signal ratio in the repeat runs, not every such curve was filed as active; the % refers to the signal ratio; note: series mostly up to about 77 µM)
# How it was run: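 Stable Smad binding element-beta-lactamase HEK 293T cells; 5 hr compound exposure at 37 C under 5% CO2; 2 hr room-temperature substrate step; fluorescence excited at 405 nm, collected at 460 nm and 530 nm.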
# [2] = target: Thyrotropin-releasing hormone receptor (Homo sapiens) (UniProt P34981); assay: qHTS assay to identify small molecule agonists of the thyrotropin-releasing hormone receptor (TRHR) signaling pathway (AID 1346891; calls by dose curve;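 note: HEK293 cells expressing TRHR with calcium dye readout; series mostly up to about 58 µM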)
# How it was run: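 In 1536-format, 1500 TRHR-Hek293 cells per well grew 18 h, took up calcium dye for 2 h at 37 °C, received compound, and were read kinetically; 15-point titrations, triplicates.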
# [3] = Human pregnane X receptor (PXR) small molecule agonists, qHTS cell viability counter screen (AID 1346977); note: nearly all actives have a fitted effect of over 50% in size; note: potency is the fitted concentration of half-maximal effect
# How it was run: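 Readout is CellTiter-Fluor fluorescence from PXR-Luc HepG2 cells. Plated cells rested 5hr, then were treated with compounds for 24hr at 37C and 5% CO2, with reagent present during the last hour.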
# [4] = Caspase-3/7 induction in HepG2 cells by small molecules, qHTS assay (AID 1346978); note: nearly all actives have a fitted effect of over 15% in size
# How it was run: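 Caspase-3/7 induction was measured by Caspase-Glo 3/7 luminescence (30 min, room temperature) after a 17 hr compound exposure of wild-type HepG2 cells seeded at 2,000 per well and pre-incubated 5 hr.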
# [5] = Caspase-3/7 induction in CHO-K1 cells by small molecules, qHTS cell viability counter screen (AID 1346979); note: nearly all actives have a fitted effect of over 35% in size; note: potency is the fitted concentration of half-maximal effect
# How it was run: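 To flag cytotoxic compounds, treated CHO-K1 wild-type cells were given CellTiter-Fluor at 16hr and read fluorescently after 1hr at 37C; the caspase-3/7 luminescence was measured in these same wells.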
# [6] = Caspase-3/7 induction in CHO-K1 cells by small molecules, qHTS assay (AID 1346980); note: nearly all actives have a fitted effect of over 15% in size
# How it was run: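 Luminescent Caspase-Glo 3/7 read (30min, room temperature) quantified apoptosis induction. Cells were wild-type CHO-K1, treated with compound for 17hr at 37 C and 5% CO2.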
# [7] = Caspase-3/7 induction in HepG2 cells by small molecules, qHTS cell viability counter screen (AID 1346981); note: nearly all actives have a fitted effect of over 30% in size; note: potency is the fitted concentration of half-maximal effect
# How it was run: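 Multiplexed with the caspase-3/7 assay: HepG2 cells, 16 hr compound treatment, CellTiter-Fluor viability detection by fluorescence.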
# [8] = target: Nuclear receptor subfamily 1 group I member 2 (Rattus norvegicus) (UniProt Q9R1A7); assay: Rat pregnane X receptor (rPXR) activation by small molecules, qHTS assay (AID 1346983); details: rPXR luciferase reporter cells, One-Glo luminescence, 24 h; max activation: stronger effect = higher value; note: nearly all actives have a fitted effect of over 20% in size
# How it was run: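 Luminescent readout (One-Glo luciferase, 30 min room temperature) followed 24 hr compound treatment at 37 C of rPXR cells plated 2,000 per well and preincubated 5hr; qHTS format with compounds delivered in DMSO.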
# [9] = target: Nuclear receptor subfamily 1 group I member 2 (Homo sapiens) (UniProt O75469); assay: Human pregnane X receptor (PXR) small molecule agonists, qHTS assay (AID 1346982); note: nearly all actives have a fitted effect of over 35% in size; note: potency is the fitted concentration of half-maximal effect
# How it was run: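 We seeded PXR-Luc HepG2 cells in assay medium containing 5% charcoal-stripped FBS, added compounds 5 hr later, incubated 24 hr, and read luminescence with ONE-Glo reagent.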
# [10] = target: Thyrotropin-releasing hormone receptor (Homo sapiens) (UniProt P34981); assay: qHTS assay to identify small molecule antagonists of the thyrotropin-releasing hormone receptor (TRHR) signaling pathway (AID 1346877; active = well fitted inhibition curve with a large enough effect in the repeat runs, not every such curve was filed as active; note: series mostly up to about 51 µM)
# How it was run: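 Screening used HEK293 cells engineered with TRHR, with a brief 5 min room-temperature compound exposure preceding addition of TRH to 1 nM. The read-out was kinetic calcium-dye fluorescence, concentration-response from 15 doses in triplicate.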
# Sequence of Nuclear receptor subfamily 1 group I member 2 (Homo sapiens) (O75469 whole entry, looked up): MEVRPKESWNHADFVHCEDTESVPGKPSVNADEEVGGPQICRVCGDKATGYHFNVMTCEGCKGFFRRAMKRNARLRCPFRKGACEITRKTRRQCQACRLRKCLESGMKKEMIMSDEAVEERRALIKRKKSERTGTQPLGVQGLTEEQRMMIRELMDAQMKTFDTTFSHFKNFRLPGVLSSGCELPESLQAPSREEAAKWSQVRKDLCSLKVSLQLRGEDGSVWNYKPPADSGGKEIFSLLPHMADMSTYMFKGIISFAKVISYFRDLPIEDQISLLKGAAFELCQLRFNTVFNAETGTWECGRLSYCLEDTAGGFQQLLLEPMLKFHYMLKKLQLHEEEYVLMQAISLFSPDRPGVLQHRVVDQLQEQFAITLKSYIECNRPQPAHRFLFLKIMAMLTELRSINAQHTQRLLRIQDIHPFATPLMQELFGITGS
# Sequence of Thyrotropin-releasing hormone receptor (Homo sapiens) (P34981 whole entry, looked up): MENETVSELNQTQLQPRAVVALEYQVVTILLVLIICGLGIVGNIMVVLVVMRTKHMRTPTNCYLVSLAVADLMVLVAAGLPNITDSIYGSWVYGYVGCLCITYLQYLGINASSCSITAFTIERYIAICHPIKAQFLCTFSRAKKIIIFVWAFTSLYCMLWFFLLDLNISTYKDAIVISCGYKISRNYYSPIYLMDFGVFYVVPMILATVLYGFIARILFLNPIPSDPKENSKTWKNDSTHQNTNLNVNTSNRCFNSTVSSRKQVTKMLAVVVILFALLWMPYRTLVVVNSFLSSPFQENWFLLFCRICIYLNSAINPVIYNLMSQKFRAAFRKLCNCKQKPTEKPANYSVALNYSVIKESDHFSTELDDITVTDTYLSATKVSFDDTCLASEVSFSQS
# Sequence of Nuclear receptor subfamily 1 group I member 2 (Rattus norvegicus) (Q9R1A7 whole entry, looked up): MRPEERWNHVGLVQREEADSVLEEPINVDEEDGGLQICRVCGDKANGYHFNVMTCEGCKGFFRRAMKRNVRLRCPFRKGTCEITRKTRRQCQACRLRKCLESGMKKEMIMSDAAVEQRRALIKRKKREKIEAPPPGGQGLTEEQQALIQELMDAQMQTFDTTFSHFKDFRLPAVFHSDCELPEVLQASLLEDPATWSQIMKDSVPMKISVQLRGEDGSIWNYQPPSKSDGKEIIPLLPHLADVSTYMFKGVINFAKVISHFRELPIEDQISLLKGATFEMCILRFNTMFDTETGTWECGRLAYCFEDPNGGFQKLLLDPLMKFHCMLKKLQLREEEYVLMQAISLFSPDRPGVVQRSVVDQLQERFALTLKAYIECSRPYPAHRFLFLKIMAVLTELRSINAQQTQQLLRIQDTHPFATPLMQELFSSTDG
SMILES,outcome [1],outcome [2],Potency [3],outcome [4],Potency [5],outcome [6],Potency [7],max activation [8],Potency [9],outcome [10]
F[Si-2](F)(F)(F)(F)F,inactive,inactive,inactive,inactive,inactive,inactive,inactive,-2.73%,–,–
CCNC(=O)/C=C/c1cccc(Br)c1,inactive,inactive,inactive,inactive,–,inactive,inactive,11.4%,26.6 µM (active),–
Cc1nc([N+](=O)[O-])cn1-c1ccc([N+](=O)[O-])cc1,inactive,inactive,inactive,inactive,inactive,inactive,inactive,–,inactive,–
CCCCC(CC)COC(=O)c1ccccc1 (stereo not given),inactive,inactive,inactive,inactive,inactive,inactive,inactive,–,inactive,–
N#CCCOCCOCCC#N,inactive,inactive,inactive,inactive,inactive,inactive,inactive,–,inactive,–
CCN(CCO)c1cccc(C)c1,inactive,inactive,inactive,inactive,inactive,inactive,inactive,–,inactive,–
CC(=O)OC[C@H]1O[C@@H](OC(C)=O)[C@H](OC(C)=O)[C@@H]1OC(C)=O,inactive,inactive,inactive,inactive,–,inactive,inactive,–,inactive,–
CCS(=O)(=O)CCn1c([N+](=O)[O-])cnc1C,inactive,inactive,inactive,inactive,inactive,inactive,inactive,–,–,–
CCC(=O)c1ccc(O)cc1,inactive,inactive,inactive,inactive,inactive,inactive,–,–,inactive,–
O=C(O)c1ccccc1C(=O)Nc1ccc(S(=O)(=O)Nc2nccs2)cc1,inactive,inactive,inactive,inactive,inactive,inactive,inactive,–,inactive,–
CC(C)C(=O)Nc1cccc(C(F)(F)F)c1,inactive,inactive,inactive,inactive,–,inactive,inactive,–,inactive,–
C=C(C)C(=O)OC1CC(C)CC(C)(C)C1 (stereo not given),inactive,inactive,inactive,inactive,inactive,inactive,inactive,–,inactive,–
NS(=O)(=O)c1cc2c(cc1Cl)NC(CC1CCCC1)NS2(=O)=O (stereo not given),inactive,inactive,inactive,inactive,inactive,inactive,inactive,-1.01%,inactive,–
CCOC(=O)C(=O)c1csc(NC=O)n1,inactive,inactive,inactive,inactive,–,inactive,inactive,–,inactive,–
COc1cc([N+](=O)[O-])ccc1N,inactive,inactive,61.1 µM (active),inactive,54.5 µM (active),inactive,54.5 µM (active),–,inactive,–
c1ccccc1,inactive,inactive,inactive,–,inactive,inactive,inactive,–,–,–
NS(=O)(=O)c1ccc(Cl)c(S(N)(=O)=O)c1,inactive,inactive,inactive,inactive,inactive,inactive,inactive,-3.93%,inactive,–
CC(C)(C)c1ccc(C=O)cc1,inactive,inactive,inactive,inactive,inactive,inactive,inactive,–,inactive,–
COc1ccc(OC)c(NC(=O)CC(C)=O)c1,inactive,inactive,inactive,inactive,inactive,inactive,inactive,–,54.5 µM (active),–
C=COCCOCCOC=C,inactive,inactive,inactive,inactive,inactive,inactive,inactive,–,inactive,–
CCCCCC(=O)OCC,inactive,inactive,inactive,inactive,inactive,inactive,inactive,–,inactive,–
FC(F)(F)c1ccc(Cl)cc1Cl,inactive,inactive,inactive,inactive,–,inactive,inactive,–,inactive,–
CC(C)=CC(C)(C)C,inactive,inactive,inactive,inactive,inactive,inactive,inactive,–,inactive,–
OC(CCN1CCCCC1)(c1ccccc1)c1ccccc1,inactive,inactive,–,–,inactive,inactive,inactive,-1.14%,inactive,inactive
C=CC(C)(O)CC/C=C(\C)CC (stereo not given),inactive,inactive,inactive,inactive,inactive,inactive,inactive,–,–,–

SMILES,outcome [1],outcome [2],Potency [3],outcome [4],Potency [5],outcome [6],Potency [7],max activation [8],Potency [9],outcome [10]
O=C(/C=C/c1ccccc1)NCCO,inactive,–,inactive,inactive,–,inactive,inactive,-0.885%,inactive,inactive
CCNC(=O)NCCCOc1cccc(CN2CCCCC2)c1,inactive,inactive,inactive,inactive,–,inactive,inactive,–,29.8 µM (active),–
C[C@H](CCC(=O)NCC(=O)O)[C@H]1CC[C@H]2[C@@H]3[C@H](O)C[C@@H]4C[C@H](O)CC[C@]4(C)[C@H]3C[C@H](O)[C@]12C,inactive,inactive,inactive,inactive,inactive,inactive,inactive,–,inactive,–
CC(C)CCCC(C)CC=O (stereo not given),inactive,–,inactive,inactive,–,inactive,inactive,–,inactive,inactive
SCCSCCS,inactive,inactive,inactive,inactive,–,inactive,inactive,–,–,–
CC(C)c1ccccc1O,inactive,–,inactive,inactive,inactive,inactive,inactive,–,inactive,–
Cc1cc(C)cc([N+](=O)[O-])c1,inactive,–,inactive,inactive,inactive,inactive,inactive,–,inactive,–
COc1ccc(N=Nc2cc(C)c(N=Nc3ccc(S(=O)(=O)O)cc3)cc2OC)cc1,inactive,inactive,–,–,54.5 µM (active),inactive,30.6 µM (active),–,inactive,–
CC(C)COC(=O)/C=C/c1ccccc1,inactive,–,inactive,inactive,inactive,inactive,inactive,–,inactive,–
CCCCCCCCCOCC1CO1 (stereo not given),inactive,–,inactive,inactive,inactive,inactive,inactive,–,–,–
CCCCCCCC/C=C\CCCCCCCC(=O)OC[C@@H](O)[C@H]1OC[C@H](O)[C@H]1O,inactive,–,inactive,inactive,inactive,inactive,inactive,–,inactive,–
CCOC(=O)OCC/C(SC(=O)OCC)=C(\C)N(C=O)Cc1cnc(C)nc1N,inactive,–,inactive,inactive,inactive,inactive,inactive,–,inactive,–
CNC(=O)C(c1ccccc1)c1ccccc1,inactive,–,inactive,inactive,inactive,inactive,inactive,–,inactive,–
O=C1CC[C@H](C(=O)N2CCCCC2)N1,inactive,–,inactive,inactive,inactive,inactive,inactive,–,inactive,–
CCCCC/C=C/CC(=O)OC,inactive,–,inactive,inactive,inactive,inactive,inactive,–,inactive,–
C=C[Si](C)(C)O[Si](C)(C)C=C,inactive,–,inactive,inactive,inactive,inactive,inactive,–,inactive,–
CCCCOC(=O)C(C)OC(=O)CCC (stereo not given),inactive,–,inactive,inactive,inactive,inactive,inactive,–,inactive,–
CCC(C)(C)C1CCC(=O)CC1,inactive,–,inactive,inactive,inactive,inactive,inactive,–,inactive,–
CCCO,inactive,–,inactive,inactive,inactive,inactive,inactive,–,inactive,–
C=C(C)C(=O)OC,inactive,–,inactive,inactive,inactive,inactive,inactive,–,inactive,–
Cc1nc(C)nc(N2C[C@@H](C)N(c3ccnc([C@@H](C)O)n3)[C@@H](C)C2)n1,inactive,–,inactive,inactive,inactive,inactive,inactive,–,inactive,–
CCCCCCCCOC(C)=O,inactive,–,inactive,inactive,inactive,inactive,inactive,–,inactive,–
O=P(O)(O)OCC(O)CO (stereo not given),inactive,–,inactive,inactive,inactive,inactive,inactive,–,inactive,–
Cc1ccc2c(c1)c1c3n2CCNC3CCC1 (stereo not given),inactive,inactive,–,–,inactive,inactive,–,-0.806%,–,–
CCN(CCC#N)c1ccccc1,inactive,–,inactive,inactive,inactive,inactive,inactive,–,inactive,–

# — PubChem BioAssay (Tox21)
